# Assay results: PubChem BioAssay (Tox21)
# Several values for one entry are separate records, joined by “and”; a condition that tells them apart may be missing. Equal values may be shown once. Results filed as inconclusive are left out. A call without a number means that no potency is given here. Some structures have more than one record in an assay (separate samples or runs), and their calls can disagree. Activity calls are given as the source filed them. Unless noted, the call rests on the fitted dose curve; in most records, active means well fitted curve in the direction sought with a large enough effect in the repeat runs; inconclusive means weak or mixed curves; inactive means no such curve, though single readings can be large; an effect the other way counts as inactive or inconclusive.
# What was measured:
# [1] = A CellTox Green Cytotoxicity Assay to monitor cytotoxicity in HepG2 cells - 0 hour (AID 1224882); further: nearly all actives have a fitted effect of over 35% in size
# Method in brief: (§1)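 First, HepG2 cells (600/well) mixed with reagent were plated; second, after 5 h at 37 C they received compounds via pintool; third, fluorescence was measured at 0 h through 40 h at 8 h intervals.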
# [2] = A CellTox Green Cytotoxicity Assay to monitor cytotoxicity in HepG2 cells - 32 hour (AID 1224883); further: nearly all actives have a fitted effect of over 50% in size; further: potency means the concentration at half of the fitted maximal effect
# Method in brief: as §1
# [3] = A CellTox Green Cytotoxicity Assay to monitor cytotoxicity in HEK293 cells - 8 hour (AID 1224884); further: nearly all actives have a fitted effect of over 35% in size; further: potency means the concentration at half of the fitted maximal effect
# Method in brief: (§2)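 Dead-cell fluorescence measured kinetically: asymmetric cyanine dye, HEK293, 600 cells/well, 5 h settle, 23 nL cpd/DMSO, 37 C, reads 0–40 h every 8 h.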
# [4] = qHTS RealTime-Glo MT Cell Viability Assay in HepG2 cells - 16 hour (AID 1224885); further: nearly all actives have a fitted effect of over 50% in size; further: potency means the concentration at half of the fitted maximal effect
# Method in brief: (§3)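 Tox21 10K library screened in qHTS format on HepG2 cells carrying RealTime-Glo reagents. Compounds were added after a 5 h preincubation, and the luminescent signal from continuous culture was measured repeatedly during 40 h treatment.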
# [5] = qHTS RealTime-Glo MT Cell Viability Assay in HEK293 cells - 24 hour (AID 1224886); further: nearly all actives have a fitted effect of over 50% in size; further: potency means the concentration at half of the fitted maximal effect
# Method in brief: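 Luminescence generated by NanoLuc from substrate produced by living HEK293 cells served as the viability signal. Each value reflects the reading at its stated time point during continuous 40 h compound exposure at 37 C.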
# [6] = qHTS RealTime-Glo MT Cell Viability Assay in HEK293 cells - 8 hour (AID 1224887); further: nearly all actives have a fitted effect of over 50% in size; further: potency means the concentration at half of the fitted maximal effect
# Method in brief: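 600 HEK293 cells per well, dispensed already mixed with RealTime-Glo MT reagents. Compound dosing came 5 h later. The same wells were read for luminescence at 0, 8, 16, 24, 32 and 40 h of exposure at 37 C.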
# [7] = A CellTox Green Cytotoxicity Assay to monitor cytotoxicity in HEK293 cells - 16 hour (AID 1224888); further: nearly all actives have a fitted effect of over 35% in size; further: potency means the concentration at half of the fitted maximal effect
# Method in brief: as §2
# [8] = qHTS RealTime-Glo MT Cell Viability Assay in HepG2 cells - 0 hour (AID 1224889); further: nearly all actives have a fitted effect of over 50% in size
# Method in brief: as §3
# [9] = A CellTox Green Cytotoxicity Assay to monitor cytotoxicity in HepG2 cells - 8 hour (AID 1224890); further: nearly all actives have a fitted effect of over 45% in size; further: potency means the concentration at half of the fitted maximal effect
# Method in brief: as §1
# [10] = qHTS assay to identify small molecule antagonists of the estrogen receptor alpha (ER-alpha) signaling pathway using the BG1 cell line in the presence of 0.1 nM 17-beta-estradiol - cell viability counter screen (AID 1259241); further: nearly all actives have a fitted effect of over 40% in size; further: potency means the concentration at half of the fitted maximal effect
# Method in brief: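 VM7Luc4E2, 4,000 cells/well, phenol red-free medium + 10% charcoal-stripped FBS; 24 hr plating; cpd + 0.1 nM E2 final, 22 hr 37C/5% CO2; CellTiter-Fluor 30 min, fluorescence.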
# [11] = qHTS assay to identify small molecule antagonists of the androgen receptor (AR) signaling pathway using the MDA cell line in the presence of 0.5 nM R1881 - cell viability counter screen (AID 1259242); further: nearly all actives have a fitted effect of over 45% in size; further: potency means the concentration at half of the fitted maximal effect
# Method in brief: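 qHTS format. MDA-kb2 (MMTV-luc, AR/GR responsive) + cpd + 0.5 nM R1881 final, 16 hr 37C/0% CO2 → CellTiter-Fluor 30 min → fluorescence intensity.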
# [12] = target: Estrogen receptor (Homo sapiens) (UniProt P03372); experiment: qHTS assay to identify small molecule antagonists of the estrogen receptor alpha (ER-alpha) signaling pathway using the BG1 cell line in the presence of 0.1 nM 17-beta-estradiol (AID 1259244); further: nearly all actives have a fitted effect of over 50% in size; further: potency means the concentration at half of the fitted maximal effect
# Sequence of Estrogen receptor (Homo sapiens) (P03372 whole entry, looked up): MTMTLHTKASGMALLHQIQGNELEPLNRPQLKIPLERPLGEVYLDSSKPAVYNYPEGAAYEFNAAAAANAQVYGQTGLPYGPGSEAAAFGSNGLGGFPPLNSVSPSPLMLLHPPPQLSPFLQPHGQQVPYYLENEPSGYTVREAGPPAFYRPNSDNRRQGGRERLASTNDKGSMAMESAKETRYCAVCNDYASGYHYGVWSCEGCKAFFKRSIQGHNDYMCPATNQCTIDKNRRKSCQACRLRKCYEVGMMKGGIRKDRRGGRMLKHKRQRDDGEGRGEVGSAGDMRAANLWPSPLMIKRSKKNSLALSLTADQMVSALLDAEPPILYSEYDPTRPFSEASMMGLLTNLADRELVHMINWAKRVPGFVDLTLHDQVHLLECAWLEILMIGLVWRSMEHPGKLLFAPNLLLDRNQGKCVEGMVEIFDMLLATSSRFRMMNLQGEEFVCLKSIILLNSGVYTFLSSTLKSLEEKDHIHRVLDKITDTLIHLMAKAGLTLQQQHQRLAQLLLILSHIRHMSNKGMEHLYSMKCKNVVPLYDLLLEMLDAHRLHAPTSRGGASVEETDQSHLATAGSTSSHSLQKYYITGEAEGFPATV
# Method in brief: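 Reporter is a stably transfected luciferase under four estrogen responsive elements in VM7Luc4E2 cells expressing native full-length ER-alpha; inhibition of 0.1 nM (final) 17beta-estradiol-driven signal over 22 h is read by luminescence.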
# [13] = qHTS assay to identify small molecule phospholipidosis (PLD) inducers (AID 1259344; active means well fitted curve in the direction sought with a large enough effect; an effect the other way counts as inactive or inconclusive)
# Method in brief: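 Read-out is LipidTOX Red fluorescence (ex 595/em 615) imaged in HepG2 cells after 24 h compound exposure at 37 C, with Hoechst nuclear counterstain (ex 352/em 461) allowing per-cell normalisation.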
# [14] = qHTS assay to identify small molecule HDAC inhibitors (AID 1259364);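 further: wild-type HCT-116 cells with endogenous class I/II HDAC activity; top concentration of the series differs between compounds; nearly all actives have a fitted effect of over 45% in size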
# Method in brief: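 Quantitative high-throughput format: overnight-seeded HCT-116 cells got compounds for 2 hr at 37C; HDAC-Glo I/II reagent added, 30 min RT, luminescence measured.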
# [15] = qHTS assay to identify small molecule agonists of the sonic hedgehog signaling (Shh) pathway - cell viability counter screen (AID 1259366); further: nearly all actives have a fitted effect of over 50% in size; further: potency means the concentration at half of the fitted maximal effect
# Method in brief: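 Cytotoxicity counter screen run in the same wells as the Shh reporter assay. NIH/3T3 cells carrying a Gli1 response element–driven luciferase were treated with DMSO-dissolved compounds for 24hr, and live-cell protease activity was measured with CellTiter-Fluor.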
# [16] = qHTS assay to identify small molecule antagonists of the sonic hedgehog signaling (Shh) pathway - cell viability counter screen (AID 1259367); further: nearly all actives have a fitted effect of over 55% in size; further: potency means the concentration at half of the fitted maximal effect
# Method in brief: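 Fluorescence read-out (CellTiter-Fluor, 1 hr at 37C) taken after 23 hr compound treatment of 3T3 Gli1-Luc cells stimulated with conditioned medium. Cells were seeded at 2,000 per well and pre-incubated 4 hr.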
# [17] = qHTS assay to identify small molecule agonists of the sonic hedgehog signaling (Shh) pathway (AID 1259368; calls by dose curve;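 further: NIH/3T3-derived 3T3Gli1-Luc cells carrying a stable Gli1-driven firefly luciferase reporter; series mostly up to about 92 µM; nearly all actives have a fitted effect of over 15% in size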)
# Method in brief: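 Quantitative high-throughput format using a Gli1-driven firefly luciferase reporter line derived from NIH/3T3 cells. After a 24 hr compound treatment at 37 C and 5% CO2, luminescence reported Gli1 response element activity.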
# [18] = A CellTox Green Cytotoxicity Assay to monitor cytotoxicity in HEK293 cells - 32 hour (AID 1224881); further: potency means the concentration at half of the fitted maximal effect; nearly all actives have a fitted effect of over 40% in size
# Method in brief: as §2
# [19] = qHTS assay to identify small molecule HDAC inhibitors - cell viability counter screen (AID 1259365); further: nearly all actives have a fitted effect of over 50% in size; further: potency means the concentration at half of the fitted maximal effect
# Method in brief: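 Luminescence from CellTiter-Glo, developed 30min at room temperature, reports viability of wild-type HCT-116 cells treated 2hr with compounds at 37 C and 5% CO2 after overnight plating.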
Compound,Potency [1],Potency [2],Potency [3],Potency [4],Potency [5],Potency [6],Potency [7],Potency [8],Potency [9],Potency [10],Potency [11],Potency [12],Potency [13],Potency [14],Potency [15],Potency [16],outcome [17],Potency [18],Potency [19]
NS(=O)(=O)c1cc2c(cc1Cl)NCNS2(=O)=O,inactive,inactive,inactive,inactive,inactive,inactive,inactive,inactive,inactive,inactive,inactive,inactive,inactive,inactive,inactive,inactive,inactive,,
Cc1ncc([N+](=O)[O-])n1CCO,inactive,inactive,inactive,inactive,inactive,inactive,inactive,,inactive,inactive,inactive,inactive,inactive,inactive,inactive,inactive,inactive,,
Cc1cn([C@H]2C=C[C@@H](CO)O2)c(=O)[nH]c1=O,inactive,inactive,inactive,inactive,inactive,inactive,inactive,inactive,inactive,inactive,inactive,,inactive,inactive,inactive,inactive,inactive,,
CCCCCCCCCCCCCCCC[N+](C)(C)Cc1ccccc1,,25.3 µM (active) and 15.8 µM (active) and 10.7 µM (active),45 µM (active) and 15.8 µM (active) and 21.3 µM (active),25.3 µM (active) and 19.8 µM (active) and 21.3 µM (active),8.98 µM (active) and 22.3 µM (active) and 3.01 µM (active),50.5 µM (active) and 49.8 µM (active) and inactive,50.5 µM (active) and 44.4 µM (active) and 23.9 µM (active),,63.6 µM (active) and 35.3 µM (active) and 26.8 µM (active),inactive,50.1 µM (active) and 55.5 µM (active) and 26.6 µM (active),63.1 µM (active) and 55.5 µM (active),inactive,inactive,70.8 µM (active) and 35 µM (active),inactive,inactive,50.5 µM (active) and 44.4 µM (active) and 23.9 µM (active),inactive
Cc1c(C(=O)O)c(O)cc2c1C(=O)c1c(O)c([C@@H]3O[C@H](CO)[C@@H](O)[C@H](O)[C@H]3O)c(O)c(O)c1C2=O,inactive,inactive,inactive,inactive,inactive,inactive,inactive,inactive,inactive,33.5 µM (active) and 21.7 µM (active),37.6 µM (active) and 27.3 µM (active),inactive,inactive,inactive,26.6 µM (active) and 27.3 µM (active),29.9 µM (active) and 27.3 µM (active),inactive,,27.3 µM (active) and inactive
COc1ccc2cc(S(=O)(=O)N[C@H](CC(=O)N[C@H](Cc3ccc(CN4[C@H](C)CCC[C@@H]4C)cc3)C(=O)N(C)C(C)C)c3ccc4c(c3)OCO4)ccc2c1,,52 µM (active),,52 µM (active),41.3 µM (active),46.3 µM (active),,,,29 µM (active),46 µM (active),51.6 µM (active),,inactive,25.8 µM (active),29 µM (active),inactive,52 µM (active),
